Assay results published in article PMC5540273 (PLoS ONE, 2017).

Tests used:
Conditions in all cases: concentration: 1 μM, replicates: in singlicate; n = 1
ERK1 = test system: T1, ERK1
T1 construct: gene MAPK3

ERK2 = test system: T2, ERK2
T2 construct: gene MAPK1

ERK3 = test system: T3, ERK3
T3 construct: gene MAPK6

ERK4 = test system: T4, ERK4
T4 construct: gene MAPK4

ERK5 = test system: T5, ERK5
T5 construct: gene MAPK7

ERK8 = test system: T6, ERK8
T6 construct: gene MAPK15

ERN1 = test system: ERN1
FAK = test system: T7, FAK
T7 construct: gene PTK2

FER = test system: FER
FES = test system: FES
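Also: KINOMEscan kinase panel screen.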

SMILES	%Inh (ERK1) [%]	%Inh (ERK2) [%]	%Inh (ERK3) [%]	%Inh (ERK4) [%]	%Inh (ERK5) [%]	%Inh (ERK8) [%]	%Inh (ERN1) [%]	%Inh (FAK) [%]	%Inh (FER) [%]	%Inh (FES) [%]
C[C@@H]1CC[C@@H](C(=O)Nc2ccccc2)CN1c1cc(-c2ccc3c(N)n[nH]c3c2)nc(N)n1 [GSK2286062]	10	0	0	28	0	0	0	0	13	12
CCS(=O)(=O)c1ccc(OC)c(Nc2nccc(-c3c(-c4cccc(NC(=O)c5c(F)cccc5F)c4)nn4ncccc34)n2)c1 [GSK326180]	0	5	13	47	0	0	22	0	22	0
Cl.Cl.NCC(C(=O)Nc1cc(Br)c(-c2ccnc3[nH]ccc23)s1)c1ccccc1 (stereo not shown) [GSK1269851]	6	0	0	6	0	74	18	0	18	38
O=C(O)C(F)(F)F.O=C(O)C(F)(F)F.O=c1[nH]ccc2nc(N[C@@H]3CCCNC3)nc(Nc3ccc(S(=O)(=O)N4CCOCC4)cc3)c12 [GSK2177277]	59	72	100	100	58	99.2	60	86	95.4	68
Cc1ccc(S(=O)(=O)Nc2ccc(Nc3nccc(Nc4cccc5[nH]ncc45)n3)cc2)cc1 [GSK581271]	0	0	0	5	0	28	0	0	7	0
Fc1ccc(-c2ncn(C3CCNCC3)c2-c2ccnc(Oc3ccc(-c4ccccc4)cc3)n2)cc1 [SB-245391]	47	2	0	15	9	31	45	12	0	27
COC(=O)Nc1nc2cc(Oc3ccc(NC(=O)Nc4cc(C(F)(F)F)ccc4F)cn3)ccc2[nH]1.Cl.Cl [GW681170]	8	0	0	1	0	95.3	0	0	23	0
COc1cc(Nc2nccc(-c3c(-c4cccc(NC(=O)c5c(F)cccc5F)c4)nn4ccccc34)n2)cc(OC)c1OC [GSK323521]	25	36	0	3	0	24	2	0	14	0
CC(=O)Nc1nc2cnc(Nc3cc(NC(=O)c4cccc(C5(C#N)CC5)c4Cl)ccc3C)nc2s1	0	14	13	0	3	0	28	0	0	12
NCCCC(NC(=O)c1cc(Br)c(-c2ccnc3[nH]ccc23)s1)c1ccccc1.O=C(O)C(F)(F)F.O=C(O)C(F)(F)F (stereo not shown) [GSK1287544]	12	22	0	0	0	43	22	0	0	1
Cn1cc(-c2ccc3c(c2)CCN3C(=O)Cc2cccc(Cl)c2)c2c(N)ncnc21 [GSK2606590]	0	10	0	11	0	0	0	0	35	0
CCn1c(-c2nonc2N)nc2c(C#CC(C)(C)O)ncc(OCCCCN)c21.O=C(O)C(F)(F)F.O=C(O)C(F)(F)F [GSK507274]	0	1	6	8	0	10	0	0	0	9
O=C(Nc1cccc(-c2nn3ccccc3c2-c2ccnc(Nc3cccc(F)c3)n2)c1)c1c(F)ccc(F)c1Cl [GSK357952]	0	0	0	0	0	20	17	0	45	6
Cc1ccc(C)c(NC(=O)NC2CCN(c3ccnc(Nc4ccc(F)cc4)n3)C2)c1 (stereo not shown) [GSK1379720]	35	0	0	12	0	0	3	0	2	0
CN1CCN(Cc2cccc(-c3ccc4c(Nc5ccc(Oc6ccccc6)cc5)ccnc4c3)c2)CC1 [GW578342]	4	0	0	9	0	0	11	0	4	4
CNC(=O)c1ccccc1Nc1nc(Nc2ccc(N3CCOCC3)cc2)ncc1Cl.Cl [GSK1576028]	59	68	92	64	84	99.5	78	100	97.7	62
